# In article PMC11062922 (Nature Chemical Biology, 2023):
# Read-outs that look alike come from different tables or passages of the source.
# What was measured:
# Set-up in all cases: species or system human, MV4-11 + K-562 + COLO205 + SK-N-BE2 + OVCAR-8
# ACAD11 = conditions: read-out: apparent Kd; compound concentrations:100 nM and 1000 nM (sheet 'Samples'); n = 1
# BCR = conditions: read-out: apparent Kd, n = 1
# BUB1 = conditions: read-out: apparent Kd; compound concentrations:100 nM and 1000 nM (sheet 'Samples'); n = 1
# EPHB2 = conditions: read-out: apparent Kd, n = 1
# EPHB4 = conditions: read-out: apparent Kd, n = 1
# JAK2 = conditions: read-out: apparent Kd, n = 1
# MAP3K11 = conditions: read-out: apparent Kd; compound concentrations:100 nM and 1000 nM (sheet 'Samples'); n = 1
# MAPK14 = conditions: read-out: apparent Kd, n = 1
# TNK1 = conditions: read-out: apparent Kd, n = 1
# PRKX = conditions: read-out: apparent Kd, n = 1
# CSNK1E = conditions: read-out: apparent Kd, n = 1
# ICK = conditions: read-out: apparent Kd, n = 1
# HCK = conditions: read-out: apparent Kd, compound concentrations: 100 nM and 1000 nM (sheet 'Samples'), n = 1
# PIK3CG = conditions: read-out: apparent Kd, compound concentrations: 100 nM and 1000 nM (sheet 'Samples'), n = 1
# CDK5 = conditions: read-out: apparent Kd, n = 1
# MAP4K1 = conditions: read-out: apparent Kd, n = 1
# JAK1 = conditions: read-out: apparent Kd, n = 1
# TGFBR2 = conditions: read-out: apparent Kd, n = 1
# ROCK1 = conditions: read-out: apparent Kd, n = 1
# ABL2 = conditions: read-out: apparent Kd; compound concentrations: 100 nM and 1000 nM (sheet 'Samples'), CATDS: 3.7512936282147198E-2; n = 1
# [1] = compound concentrations:100 nM and 1000 nM (sheet 'Samples')
smiles,measurement,setting,value
CS(=O)(=O)CCn1c(=O)c(Oc2ccc(F)cc2F)cc2cnc(NC3CCOCC3)nc21 [RO5027956-000],potency estimated from few doses,ACAD11,1690 nM
same,potency estimated from few doses,BCR; [1],693 nM
same,potency estimated from few doses,BUB1,1490 nM
same,potency estimated from few doses,EPHB2; [1],720 nM
same,potency estimated from few doses,EPHB4; [1],519 nM
same,potency estimated from few doses,JAK2; [1],65.6 nM
same,potency estimated from few doses,MAP3K11,1930 nM
same,potency estimated from few doses,MAPK14; [1],17.9 nM
same,potency estimated from few doses,TNK1; [1],487 nM
O=C1N=C(N[C@H](CO)c2ccccc2)S/C1=C\c1ccc2ncccc2c1 [RO4554339-000],potency estimated from few doses,"PRKX; compound concentrations: 100 nM and 1000 nM (sheet 'Samples'), CATDS: 0.109723190232525",705 nM
Cl.Cn1c(=O)c(Cc2ccccc2F)cc2cnc(NC3CCOCC3)nc21 [RO3305377-001],potency estimated from few doses,"BCR; compound concentrations: 100 nM and 1000 nM (sheet 'Samples'), CATDS: 2.3215110623404499E-2",783 nM
same,potency estimated from few doses,"EPHB2; compound concentrations: 100 nM and 1000 nM (sheet 'Samples'), CATDS: 2.7488679205580801E-2",555 nM
same,potency estimated from few doses,"EPHB4; compound concentrations: 100 nM and 1000 nM (sheet 'Samples'), CATDS: 3.5368678995808499E-2",357 nM
same,potency estimated from few doses,"MAPK14; compound concentrations: 100 nM and 1000 nM (sheet 'Samples'), CATDS: 8.5761159080735103E-2",105 nM
same,potency estimated from few doses,"TNK1; compound concentrations: 100 nM and 1000 nM (sheet 'Samples'), CATDS: 3.75321125845825E-2",325 nM
O=C(Nc1n[nH]c2nc(-c3ccccc3O)ccc12)C1CC1 [SB-711880],potency estimated from few doses,MAP3K11,1520 nM
CCn1c(-c2nonc2N)nc2cncc(C(=O)N3CC[C@H](N)C3)c21.Cl [SB-772077-B],potency estimated from few doses,BUB1,1790 nM
same,potency estimated from few doses,PRKX; [1],177 nM
Cc1cc(NC(=O)c2cccc(NC(=O)/C=C/CN(C)C)c2)ccc1Nc1nccc(-c2cccnc2)n1 [JNK-IN-7],potency estimated from few doses,CSNK1E; [1],2010 nM
same,potency estimated from few doses,ICK; [1],1290 nM
Nc1nccc(-c2ccc3c(N)n[nH]c3c2)n1 [GSK1034945A],potency estimated from few doses,PRKX; [1],1040 nM
COc1ccc(Nc2nccc(NCCNC(=O)Nc3cc(C)ccc3C)n2)cc1 [GSK1379899A],potency estimated from few doses,HCK; CATDS: 4.52340510871738E-2,1500 nM
Cc1occc1-c1nc(N)c(OC[C@@H](N)Cc2c[nH]c3ccccc23)cc1-c1cc2c(C)n[nH]c2cn1 [GSK1660450B],potency estimated from few doses,CSNK1E; [1],144 nM
CC(C)N1CC(=O)N(C)c2cnc(Nc3cccc(S(=O)(=O)CCN4CCOCC4)c3)nc21 [BI00009348],potency estimated from few doses,PIK3CG; CATDS: 0.22323444695651501,109 nM
NS(=O)(=O)c1ccc(NC=C2C(=O)Nc3ccc4ncsc4c32)cc1 [GW589933X],potency estimated from few doses,"CDK5; compound concentrations: 100 nM and 1000 nM (sheet 'Samples'), CATDS: 3.21718775388454E-2",288 nM
same,potency estimated from few doses,"CSNK1E; compound concentrations: 100 nM and 1000 nM (sheet 'Samples'), CATDS: 1.7679596648165999E-2",1500 nM
same,potency estimated from few doses,"ICK; compound concentrations: 100 nM and 1000 nM (sheet 'Samples'), CATDS: 1.95269690039667E-2",1050 nM
same,potency estimated from few doses,"MAP4K1; compound concentrations: 100 nM and 1000 nM (sheet 'Samples'), CATDS: 1.8829734427402701E-2",1190 nM
Cn1cc(C=C2C(=O)Nc3cccnc32)c2ccccc21 [GW441756X],potency estimated from few doses,"JAK1; compound concentrations: 100 nM and 1000 nM (sheet 'Samples'), CATDS: 0.22655128290916701",1250 nM
CC(C)(CO)CNC(=O)c1ccc2c(c1)/C(=N/Nc1ccc(S(N)(=O)=O)cc1)C(=O)N2 [GW301784X],potency estimated from few doses,ICK; [1],1680 nM
same,potency estimated from few doses,TGFBR2; [1],822 nM
CCn1c(-c2nonc2N)nc2cncc(Br)c21 [SB-738004],potency estimated from few doses,ROCK1; [1],181 nM
NS(=O)(=O)c1ccc(N/N=C2\C(=O)Nc3ccc4ncccc4c32)cc1 [GW305178X],potency estimated from few doses,"CDK5; compound concentrations: 100 nM and 1000 nM (sheet 'Samples'), CATDS: 5.4245718700327898E-2",776 nM
Cl.Cl.NCC(NC(=O)c1cc(-c2ccnc3[nH]ccc23)cs1)c1ccccc1.NCC(NC(=O)c1cc(-c2ccnc3[nH]ccc23)cs1)c1ccccc1 (stereo not drawn) [GSK1229959A],potency estimated from few doses,"JAK2; compound concentrations: 100 nM and 1000 nM (sheet 'Samples'), CATDS: 1.8350594186084E-2",1230 nM
same,potency estimated from few doses,"PRKX; compound concentrations: 100 nM and 1000 nM (sheet 'Samples'), CATDS: 6.1031439007252199E-2",21.6 nM
same,potency estimated from few doses,"ROCK1; compound concentrations: 100 nM and 1000 nM (sheet 'Samples'), CATDS: 0.109953475811368",7.53 nM
CN[C@H](C#Cc1c(F)ccc2c1/C(=C/c1[nH]ccc1OC)C(=O)N2)CO.Cl [RO0283049-001],potency estimated from few doses,"JAK1; compound concentrations: 100 nM and 1000 nM (sheet 'Samples'), CATDS: 9.7447783313560105E-2",49.7 nM
same,potency estimated from few doses,"MAP4K1; compound concentrations: 100 nM and 1000 nM (sheet 'Samples'), CATDS: 2.1208459408743999E-2",1460 nM
Cn1cc(C2=C(c3ccc(OC[C@@H](O)CO)cc3)C(=O)NC2=O)c2ccccc21 [RO3208546-000],potency estimated from few doses,"EPHB2; compound concentrations: 100 nM and 1000 nM (sheet 'Samples'), CATDS: 4.4288817418137498E-2",840 nM
same,potency estimated from few doses,"EPHB4; compound concentrations: 100 nM and 1000 nM (sheet 'Samples'), CATDS: 6.3567639225114006E-2",415 nM
same,potency estimated from few doses,"TNK1; compound concentrations: 100 nM and 1000 nM (sheet 'Samples'), CATDS: 0.384256828153267",31.7 nM
NS(=O)(=O)c1ccc(N/C=C2\C(=O)Nc3ccc4ncsc4c32)cc1 [GW297361X],potency estimated from few doses,"CDK5; compound concentrations: 100 nM and 1000 nM (sheet 'Samples'), CATDS: 4.1634678032953398E-2",772 nM
COc1cc[nH]c1/C=C1\C(=O)Nc2ccc([N+](=O)[O-])c(N3CC[C@@H](O)C3)c21 [RO0504985-000],potency estimated from few doses,"CDK5; compound concentrations: 100 nM and 1000 nM (sheet 'Samples'), CATDS: 3.2036617578660199E-2",1470 nM
same,potency estimated from few doses,"ICK; compound concentrations: 100 nM and 1000 nM (sheet 'Samples'), CATDS: 0.118189348894571",47 nM
same,potency estimated from few doses,"JAK1; compound concentrations: 100 nM and 1000 nM (sheet 'Samples'), CATDS: 3.4351644402230902E-2",1130 nM
same,potency estimated from few doses,"TGFBR2; compound concentrations: 100 nM and 1000 nM (sheet 'Samples'), CATDS: 3.2384825488945002E-2",1410 nM
CCC(CC)(CC)n1cnc2c(N)ncnc21 [SKF-97620],potency estimated from few doses,"MAPK14; compound concentrations: 100 nM and 1000 nM (sheet 'Samples'), CATDS: 3.1976912509304997E-2",857 nM
same,potency estimated from few doses,PIK3CG; CATDS: 3.56480592193908E-2,658 nM
same,potency estimated from few doses,"ROCK1; compound concentrations: 100 nM and 1000 nM (sheet 'Samples'), CATDS: 2.49048423205754E-2",1780 nM
CNCC1CCn2c(c(C3=C(c4cn(C)c5ccccc45)C(=O)NC3=O)c3ccccc32)C1 (stereo not drawn) [RO0318676-000],potency estimated from few doses,"EPHB2; compound concentrations: 100 nM and 1000 nM (sheet 'Samples'), CATDS: 2.91102387203203E-2",1530 nM
same,potency estimated from few doses,"EPHB4; compound concentrations: 100 nM and 1000 nM (sheet 'Samples'), CATDS: 3.3476248277138E-2",973 nM
Cl.Cl.NC[C@H](CC1CCCCC1)NC(=O)c1ccc(-c2ccnc3[nH]ccc23)s1.NC[C@H](CC1CCCCC1)NC(=O)c1ccc(-c2ccnc3[nH]ccc23)s1 [GSK1581428A],potency estimated from few doses,PRKX; [1],14.8 nM
same,potency estimated from few doses,ROCK1; [1],29.2 nM
COc1cc[nH]c1/C=C1\C(=O)Nc2ccc(F)c(C#C[C@@H](O)[C@@H](N)[C@@H](C)O)c21 [RO0283120-000],potency estimated from few doses,CDK5; [1],1070 nM
same,potency estimated from few doses,JAK1; [1],468 nM
same,potency estimated from few doses,MAP4K1; [1],1060 nM
same,potency estimated from few doses,TGFBR2; [1],1600 nM
NS(=O)(=O)c1ccc(N/N=C2\C(=O)Nc3ccc(-c4cnco4)cc32)cc1 [GW276655_KCGS],potency estimated from few doses,ICK; [1],1770 nM
Cl.Nc1nc(-c2ccc3c(c2)C(=Cc2cc(Br)c(O)c(Br)c2)C(=O)N3)cs1 [GW407323A],potency estimated from few doses,"CDK5; compound concentrations: 100 nM and 1000 nM (sheet 'Samples'), CATDS: 3.2075067944878903E-2",1060 nM
COc1ccc(-n2cnc3c(N)ncnc32)cc1 [SKF-97236],potency estimated from few doses,"MAPK14; compound concentrations: 100 nM and 1000 nM (sheet 'Samples'), CATDS: 0.140639496900372",1390 nM
Cl.Cl.Cl.c1ccc(Oc2ccc(Nc3ccnc4cc(-c5ccc(CN6CCNCC6)o5)ccc34)cc2)nc1.c1ccc(Oc2ccc(Nc3ccnc4cc(-c5ccc(CN6CCNCC6)o5)ccc34)cc2)nc1 [GW567142A],potency estimated from few doses,ABL2,226 nM
same,potency estimated from few doses,"BCR; compound concentrations: 100 nM and 1000 nM (sheet 'Samples'), CATDS: 2.8038265853645699E-2",446 nM
same,potency estimated from few doses,HCK; CATDS: 9.4879616105776998E-2,43.2 nM
